The subject of experiment [1] is HaCat. The experiment can be described thus: Cytotoxic Profiling of Annotated Libraries Using Quantitative High-Throughput Screening (AID 1296008). Note: nearly all actives have a fitted effect of over 60% in size. To be noted: Five cell lines viability, CellTiter-Glo ATP luminescence, 48-72 h; max response: stronger effect = lower value. In outline: (§1)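 Cytotoxicity was measured as CellTiter-Glo ATP luminescence, read after 10 min at room temperature. Compound treatment of the cells lasted 48 or 72 hr at 37 degrees Celsius in a qHTS format.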
(In general: Cellular ATP, detected with luciferase, serves as a proxy for viable cell number.)

The subject of experiment [2] is KB-3-1. Described as above. To be noted: Five cell lines viability, CellTiter-Glo ATP luminescence, 48-72 h; max response: stronger effect = lower value. The essentials: as §1

Data on ten compounds can be found in PubChem BioAssay (NCATS).

Results filed as inconclusive are left out. Unmarked numbers belong to inactive results. Calls of active or inactive are those of the source. Calls come from the whole dose curve; as a rule, active = well fitted inhibition curve with a large enough effect; inconclusive = small, poorly fitted or top-dose-only effect; inactive = flat fitted curve, though single readings scatter.
% is set by controls: 0 for no effect and ±100 for the full control effect; potency is the fitted concentration of half-maximal effect.

Turning to `COc1cc(C)c(C(=O)Oc2cc(C)c(C(=O)Oc3cc(C)c(C(=O)NC(C)C(=O)O)c(O)c3)c(O[C@@H]3O[C@H](CO)[C@@H](O)[C@H](O)[C@H]3OC(C)=O)c2)c(OC)c1` (stereo not given in full), the max response in experiment [1] was -13.9%; in experiment [2], -6.88%.
For `CC(=O)c1cc(C(=O)N[C@@H](C)Cn2ccc(-c3ccc(C#N)c(Cl)c3)n2)[nH]n1` the same measures were -24.9% and -26.1%.
For `C=C1C(=O)OC2C1CCC(=C)C1CC(OC(C)=O)C(=C)C12` (stereo not given) the same measures were -12% and 1.53%.
Turning to `C=CC(=O)Nc1cccc(Nc2nc(Nc3ccc(N4CCN(C(C)=O)CC4)cc3OC)ncc2C(F)(F)F)c1`, the Potency was 2.91 µM (active) in experiment [1] and 11.6 µM (active) in experiment [2].
For the compound `C=C(C)C(=O)OC1CC2(C)OC(=CC2=O)C(=C)CC2OC(=O)C(COC)C12` (stereo not given), the max response in experiment [1] is -21.9%; in experiment [2], -15.6%.
Take `C=C1C(=O)O[C@H]2C1[C@H](OC(=O)/C(=C/CO)COC(=O)/C(C)=C/CO)CC(=C)[C@@H]1CC(=O)[C@@H](C)[C@@H]12` (stereo not given in full): the max response in experiment [1] is -52.7%; in experiment [2] it was -3.1%.
The matching figures for `COc1ccc(-c2c(-c3cc(C(=O)O)ccn3)ncn2C)cc1`: -1.2% and 4.75%.
For the compound `C=C(C)C(=O)O[C@H]1C[C@@](C)(O)C(=O)CC(O)/C(C)=C\[C@H]2OC(=O)C(=C)[C@H]12` (stereo not given in full), the max response in experiment [1] is -1.1%. Moreover, the compound was classed as inactive in experiment [2].
`C=C1C(=O)OC2/C=C(\CO)CC/C=C(\C=O)CC(OC(=O)CC(C)C)C12` (stereo not given): the max response in experiment [1] is -10.5%; in experiment [2] it was -5.58%.
Turning to `COc1cc2nc(N3CCCC3)nc(NCCCCCN3CCCC3)c2cc1OC`, the Potency in experiment [1] was 18.4 µM (active); in experiment [2] it was 16.4 µM (active).
